Source: PubChem BioAssay (NMMLSC)
Rows were chosen to be rich in hits. Some 0.38% of all compounds tested hit in one or more screens of this group.
Rac1 act GTP bind – GTP binding modulators of activated mutant Rac1, primary screen, biochemical, bead-based flow cytometry, multiplex, fluorescent GTP | GST-Rac1 activated beads; actives lie on both sides; 100% means binding = to untreated wells | hit rate 0.11% among 190,000 | Ras-related C3 botulinum toxin substrate 1 (Homo sapiens), P63000 | percent activity (GTP binding), % at 10 µM;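 active means GTP binding at least 20 percentage points away from the 100% baseline, in either direction, so actives lie on both sides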
Cdc42 wt – modulators of GTP binding to wildtype Cdc42, primary screen, biochemical, multiplex bead flow cytometry, Bodipy-GTP | hit rate 0.2% among 190,000 | percent activity (GTP binding), % at 10 µM | AID 761, 2007 | Cell division control protein 42 homolog (Homo sapiens), P60953 | GST-Cdc42 beads; actives lie on both sides;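 active means percent activity GTP binding at least 20 points away from the 100% baseline, either down as inhibitor or up as activator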;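 further: median bead fluorescence of bound Bodipy-FL-GTP at 100 nM; 0% = excess unlabeled GTP control and 100% = no compound control; below 100% means less GTP binding so inhibitor and above means activator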
Target sequence (P60953 whole entry, looked up): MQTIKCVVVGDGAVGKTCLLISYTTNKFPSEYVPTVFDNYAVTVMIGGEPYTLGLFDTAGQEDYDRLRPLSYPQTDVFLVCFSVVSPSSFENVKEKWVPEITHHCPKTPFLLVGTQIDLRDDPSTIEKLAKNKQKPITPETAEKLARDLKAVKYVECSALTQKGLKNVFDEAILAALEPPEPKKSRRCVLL
Rab2 wt GTP – modulators of GTP binding to Rab2A wildtype, primary screen, biochemical, dog, bead-based flow cytometry, multiplex; GTP binding activity, % at 10 µM; GST-Rab2 wt beads, Bodipy-GTP binding; AID 760, 2007; hit rate 0.19% among 190,000; Ras-related protein Rab-2A (Canis lupus familiaris), P61105;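 active means GTP binding activity at least 20 points away from 100%, either lowered or raised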;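 further: 0% = beads with excess unlabeled GTP and 100% = no-compound control corrected for plate trend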
Rac1 wt GTP bind – wildtype Rac1 GTP binding modulators, primary screen, biochemical, GST-Rac1 beads, flow cytometry, multiplex; Ras-related C3 botulinum toxin substrate 1 (Homo sapiens), P63000; fluorescent GTP binding; actives lie on both sides; 0 = cold GTP competed, 100 = untreated; GTP binding activity (% of control), % at 10 µM; hit rate 0.27% among 190,000; AID 757, 2007;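 active means GTP binding activity at least 20 points away from the 100% control level, either lower or higher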
HRas wt GTP bind – modulators of GTP binding to HRas wildtype, primary screen, biochemical, bead-based flow cytometry, multiplex | GTPase HRas (Homo sapiens), P01112 | GST-Ras wt beads, Bodipy-FL-GTP binding; actives lie on both sides | GTP binding activity, % at 10 µM | hit rate 0.14% among 190,000;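 active means GTP binding activity at least 20% away from the 100% baseline, either lowered as inhibitor or raised as activator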;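 further: 0% = unlabeled GTP competition control and 100% = no-compound control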
Target sequence (P01112 whole entry, looked up): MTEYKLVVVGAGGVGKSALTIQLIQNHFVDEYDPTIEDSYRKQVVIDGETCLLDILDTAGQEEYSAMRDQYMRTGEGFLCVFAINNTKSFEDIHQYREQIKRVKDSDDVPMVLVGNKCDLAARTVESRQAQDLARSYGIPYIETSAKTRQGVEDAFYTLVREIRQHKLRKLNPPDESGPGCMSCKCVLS
Rab7 wt GTP bind – modulators of GTP binding to Rab7, primary screen, biochemical, wildtype, multiplex bead flow cytometry; Rab7 GTPase wild type (dog), Bodipy-FL-GTP binding; GST-Rab7 beads, fluorescent GTP binding; actives lie on both sides; untreated = 100%, excess cold GTP = 0%; GTP binding activity (percent of control), % at 10 µM; hit rate 0.055% among 190,000;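 active means fluorescent GTP binding to Rab7 beads changed by at least 20 points from the 100% baseline, either direction, mostly lower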;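 further: median green fluorescence of bound Bodipy-FL-GTP per Rab7 bead population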
An asterisk follows results filed as active; ? = inconclusive; [ ] = dose if it differs, or a comment.

SMILES	Rac1 act GTP bind	Cdc42 wt	Rab2 wt GTP	Rac1 wt GTP bind	HRas wt GTP bind	Rab7 wt GTP bind
O=C(O)c1ccc(NS(=O)(=O)c2ccc3c(c2)C(=O)c2ccccc2C3=O)cc1	83	80	81	72*	83	88
CCOC(=O)C(C(=O)OCC)c1cc(Br)c2noc3c2c1C(=O)c1ccccc1-3	89	103	99	94	96	102
Cc1ccc(/C(N)=N/OC(=O)CCC2CCCCC2)cc1	107	102	114	133*[activator]	109	96
CCCCCCCCCCCC(=O)c1c(O)cccc1O	79*	79*	81	83	82	89
O=[N+]([O-])c1cc(-c2ncccn2)c([N+](=O)[O-])s1	76*	81	92	95	96	101
COc1cc2c(C)nc3c(c(C)nn3-c3ccccc3)c2cc1OC	89	83	83	72*	85	95
CC(C)CN(CC(C)C)S(=O)(=O)N1CCC(C(=O)NCc2ccc3c(c2)OCO3)CC1	95	97	97	94	98	106
CCCS(=O)(=O)c1nnnn1-c1cccc(OC)c1	78*	80	89	91	91	90
COc1ccc(-c2cc(C#N)nc(N3CCNCC3)n2)cc1	131*[activator]	131*[activator]	127*[activator]	131*[activator]	125*[activator]	113
CC(=O)Nc1ccc(S(=O)(=O)N2CCCC2C(=O)Nc2ccc3c(c2)OCCO3)cc1 (stereo unspecified)	97	101	100	102	102	104
CCOc1ccc(C(CC(=O)O)NC(=O)c2sc3ccccc3c2Cl)cc1 (stereo unspecified)	94	94	94	95	96	97
Cc1csc(NC(=O)c2cc(=O)[nH]c3ccc(S(=O)(=O)N4CCOCC4)cc23)n1	89	80	79*	75*	84	94
COc1cccc(/C=N/n2c(N)c(S(=O)(=O)c3cccs3)c3nc4ccccc4nc32)c1OC	89	81	85	88	84	91
O=C1NC(=Nc2ccc(O)cc2)S/C1=C/c1ccco1	93	95	93	95	93	94
Cc1cc(C)c2nc(SCC(=O)NCC3CCCO3)c(C#N)cc2c1 (stereo unspecified)	92	89	90	92	92	99
Cc1ccc(Cn2c(=N)c(C(=O)NCc3ccco3)cc3c(=O)n4ccccc4nc32)cc1	96	98	100	101	98	100
CSc1nc2ccc(NC(=O)C3CC(=O)N(Cc4ccco4)C3)cc2s1 (stereo unspecified)	90	75*	86	91	81	82
Cc1ccc(N=Nc2c(=O)[nH]n3c(C)cc(C)nc23)cc1	95	100	100	98	97	99
Cc1cc2ncn(CCC(=O)NC(C)(C)C)c2cc1C	88	97	103	77*	87	100
Cc1cccc(NS(=O)(=O)c2cc(C(=O)N3CCc4ccccc4C3)ccc2Cl)c1C	98	99	100	101	103	97
Cc1ccc(/C=C2\SC(=S)N(Cc3ccccc3)C2=O)o1	88	88	90	89	89	89
CCn1c2ccccc2c2nnc(SCC(=O)NCCOC)nc21	99	97	35*	105	101	100
OC(c1ccc(OCc2ccccc2)cc1)c1nnc(-c2ccccc2)o1 (stereo unspecified)	78*	75*	81	74*	82	92
Cc1ccccc1OCCn1cc(C(=O)O)c2ccccc21	128*[activator]	123*[activator]	126*[activator]	151*[activator]	124*[activator]	122*[activator]
Cc1ccc(Nc2n[nH]c(C)c2[N+](=O)[O-])c(C)c1	?	116	192*[activator]	111	154*[activator]	?
SMILES	Rac1 act GTP bind	Cdc42 wt	Rab2 wt GTP	Rac1 wt GTP bind	HRas wt GTP bind	Rab7 wt GTP bind
COc1cccc2c(SCC(=O)N/N=C/c3ccccc3)cc(C)nc12	95	99	97	96	94	99
Cc1nnc2ccc(-c3cccc(NC(=O)c4ccc(Cl)nc4)c3)nn12	91	91	91	86	91	95
Cc1onc(-c2c(Cl)cccc2Cl)c1C(N)=S	91	91	94	91	93	100
COc1cc(NC(=O)COC(=O)/C=C/c2ccc(Cl)cc2Cl)cc(OC)c1	98	99	96	96	98	96
COc1cc(/C=N/NC(=O)CN(Cc2ccco2)S(=O)(=O)c2ccccc2)ccc1O	90	86	81	77*	84	94
CC(C)(C)OC(=O)N[C@@H](Cc1ccccc1)c1nnc(S(=O)(=O)Cc2cccc(F)c2)o1	99	105	101	101	100	79*
O=C(Nc1cccc(Br)c1)c1ccc(OC2CSC2)cc1	97	100	101	102	99	94
CCOc1cc(/C=N/NC(=O)C(C)Sc2ccccc2)ccc1O (stereo unspecified)	90	86	88	78*	89	92
O=C(O)c1ccc(N2C(=O)/C(=C/c3ccc(-c4ccc([N+](=O)[O-])cc4)o3)C=C2c2ccccc2)cc1	79*	75*	80	79*	86	92
O=C(O)c1ccccc1C(=O)NCc1cccnc1	102	99	100	104	101	97
Cc1ccc([N+](=O)[O-])cc1-c1ccc(/C=C(\C#N)c2[nH]nc(N)c2C#N)o1	88	88	82	79*	80	87
CCn1ncc(N(C)N)c(Cl)c1=O	94	95	93	95	95	98
O=C(O)CCN1C(=O)/C(=C\c2ccc(-c3nc4ccccc4s3)o2)SC1=S	71*	69*	66*	67*	74*	74*
Cc1cccc(-n2nc(CC#N)c(C#N)c2N)c1	91	82	78*	82	82	90
CCOC(=O)c1cc2c(N)c(C(=O)c3ccc(Br)cc3)sc2[nH]c1=O	79*	71*	71*	64*	74*	90
COc1cccc(-c2nnc3sc(-c4ccco4)nn23)c1	102	107	103	107	103	102
CCOC(=O)c1c(NC(=O)C(=O)N/N=C/c2ccc(O)c(OC)c2)sc2c1CCCCC2	98	61*	94	104	98	98
O=C(O)C1=C[C@@H](c2ccccc2)C[C@@H](OCc2ccc(CO)cc2)O1	92	90	94	93	92	101
COc1ccccc1OCCn1cc(C#N)c2ccccc21	97	103	103	107	100	97
Cc1ccc(NS(=O)(=O)c2cc(NC(=O)c3ccc4c(c3)NC(=O)CS4)ccc2Cl)c(C)c1	102	113	129*[activator]	110	116	113
